AHR activator: activates the human aryl hydrocarbon receptor | AHR-responsive luciferase reporter cells, luminescence | activation, % at 5 µM | hit rate 2.5% among 320,000; in the data active = activation above about 47%;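 also: 0% = vehicle wells and 100% = reference agonist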
DAX1 inh-1: inhibitors of human orphan nuclear receptor DAX1 (NR0B1) | inhibition, % at 6.75 µM | hit rate 0.99% among 340,000 | HEK293 Gal4-DAX1 luciferase reporter, luminescence | P51843;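 active = inhibition above the mean over all tested compounds plus 3 SD, cut at about 4.2% in these data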;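 also: 0% = DAX1-transfected cells with DMSO and 100% = empty-vector control cells with DMSO; inhibition shows as a rise in luminescence from relieved DAX1 repression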
Target sequence (P51843 207-470 limits assumed): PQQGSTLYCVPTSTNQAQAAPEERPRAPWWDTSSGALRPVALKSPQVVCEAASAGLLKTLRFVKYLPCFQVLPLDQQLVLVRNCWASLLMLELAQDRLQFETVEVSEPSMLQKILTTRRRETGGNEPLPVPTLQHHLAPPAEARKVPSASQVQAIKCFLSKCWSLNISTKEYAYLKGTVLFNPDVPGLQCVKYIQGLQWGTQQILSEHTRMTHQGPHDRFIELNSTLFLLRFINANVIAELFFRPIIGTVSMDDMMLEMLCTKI
hgDAF12 agonist: agonists of H. glycines DAF-12 nuclear receptor | HEK293 GAL4-hgDAF12 UAS-luciferase reporter, agonist luminescence; normalized to butyrate control | activation, % at 6.8 µM | hit rate 1.8% among 370,000;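 active = activation above a cutoff set at the mean of all screened compounds plus 3 SD, cut at about 10% in these data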;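 also: 0% = DMSO wells and 100% = sodium butyrate wells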
ssDAF12 agonist: S. stercoralis DAF-12 activation, primary screen; AID 652126; HEK293 ssDAF-12/GRIP1 lit1-tk-luc reporter, luminescence; % of 3 µM dafachronic acid response; hit rate 1% among 370,000; activation, % at 6.8 µM;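 active = activation above the mean over all tested compounds plus 3 SD, cut at about 0.9% in these data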;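 also: 0% = DMSO-only wells and 100% = 3 µM delta7-dafachronic acid wells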
DAX1 inh-2: inhibitors of DAX1 repression of SF-1 activated StAR promoter | HEK293T StAR-luciferase reporter, SF-1/DAX-1 repression relief | inhibition, % at 6.8 µM | hit rate 1.1% among 370,000 | AID 652010;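 active = inhibition above the mean over all tested compounds plus 3 SD, cut at about 3.6% in these data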;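 also: 0% = DAX-1 cells with DMSO and 100% = cells lacking DAX-1 with DMSO; higher inhibition means more luminescence from relief of DAX-1 repression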
hcDAF12 agonist: activators of H. contortus DAF-12 nuclear receptor. HEK293 hcDAF-12 lit1-tk-luc reporter, luminescence; 0% DMSO, 100% Δ7-dafachronic acid. activation, % at 6.8 µM. hit rate 1.4% among 370,000;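 active = activation above the mean of all tested compounds plus 3 SD, cut at about 5.5% in these data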;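 also: 100% = response to 3 µM Δ7-dafachronic acid high control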
DAX1 inh confirm: NR0B1 (human) inhibition, confirmation; inhibition, % at 6.8 µM; shares compounds with DAX1 inh-2; HEK293T StAR-promoter luciferase reporter, SF-1/DAX-1 repression; AID 652134; hit rate 87% among 2,400;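 active = inhibition above the average of every tested compound plus 3 SD, cut at about 3.8% in these data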;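 also: 0% = DAX-1 cells with DMSO and 100% = no DAX-1 control cells with DMSO; active compounds raise luminescence by relieving repression of the StAR reporter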
Target sequence (P51843 whole entry, looked up): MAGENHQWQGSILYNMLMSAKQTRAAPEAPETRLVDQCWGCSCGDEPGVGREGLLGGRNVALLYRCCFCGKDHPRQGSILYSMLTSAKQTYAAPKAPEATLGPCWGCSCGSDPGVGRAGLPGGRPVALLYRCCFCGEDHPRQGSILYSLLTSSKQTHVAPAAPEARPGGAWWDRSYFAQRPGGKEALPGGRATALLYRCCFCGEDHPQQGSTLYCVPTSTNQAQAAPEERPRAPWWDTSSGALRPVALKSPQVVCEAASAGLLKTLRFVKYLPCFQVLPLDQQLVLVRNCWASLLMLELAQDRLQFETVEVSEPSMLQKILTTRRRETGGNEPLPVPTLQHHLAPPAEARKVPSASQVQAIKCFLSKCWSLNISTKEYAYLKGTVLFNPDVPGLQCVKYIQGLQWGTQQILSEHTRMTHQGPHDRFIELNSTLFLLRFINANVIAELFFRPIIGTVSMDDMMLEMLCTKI
SF1 mutant ctr: nonselective inhibitor or artifact in SF-1 mutant DAX1 counter-screen | shares compounds with DAX1 inh-2 | HEK293 StAR-luciferase, SF-1 AF2 mutant, luminescence | inhibition, % at 6.8 µM | hit rate 78% among 2,400 | AID 652136;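 active = inhibition above the mean of all tested compounds plus 3 SD, cut at about 3% in these data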;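 also: 0% = DAX-1 transfected cells with DMSO and 100% = cells without DAX-1 with DMSO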
Active calls of the source: *; nt = not tested or not shown. A selection: hits, their analogues and other compounds. The true share with any hit is near 5.7%.

SMILES | AHR activator | DAX1 inh-1 | hgDAF12 agonist | ssDAF12 agonist | DAX1 inh-2 | hcDAF12 agonist | DAX1 inh confirm | SF1 mutant ctr
CC(C)(C)c1csc(NC(=O)C2=COCCO2)n1 | 15 | 2 | 12* | 0 | 6.6* | 1 | 8.2* | 5.3*
COc1cc(C(=O)N/N=C(\C)c2ccccn2)cc(OC)c1OC | 63* | -2 | -5 | 0 | 8.3* | 1 | -1 | 0
CC(C)(O)CNC(=O)C(Cc1ccccc1)N1C(=O)c2ccccc2C1=O (stereo unspecified) | 1 | -1 | -1 | 0 | 0 | 1 | nt | nt
CC[C@@]1(C(=O)OC)N[C@H](CN(C)C(=O)Nc2ccc(C(F)(F)F)cc2)[C@@H]2C(=O)N(Cc3ccccc3)C(=O)[C@@H]21 | 2 | -1 | 2 | 2.5* | 5.3* | 0 | 1 | 1
O=C(Nc1ccc(N2CCCC2)cc1)c1ccccc1F | 7 | 0 | 13* | 0 | 4.5* | 5 | 7.1* | 3.5*
COc1ccc(CN2C(=O)C(CC(=O)NCCc3ccccn3)CC(C(=O)N(C)C)=C2C)cc1 (stereo unspecified) | nt | 3 | 1 | 0 | -1 | 0 | nt | nt
Cc1cc(OCc2cc(C(=O)N3CCCCCC3)no2)cc(C)c1Cl | 7 | 1 | 8 | 1 | 5.5* | 4 | 7.1* | 4.1*
O=C(NC(=S)Nc1ccc2ncccc2c1)c1ccccc1 | 19 | 1 | 12* | -1 | 4.8* | 3 | 7.7* | 5.8*
O=C(/C=C/c1ccc2c(c1)OCO2)Nc1cccnc1 | 56* | 4 | 11* | -1 | 11* | 3 | 14* | 4.5*
O=C(Nc1ccc(-c2nc3ccccc3[nH]2)cc1)C1CCCO1 (stereo unspecified) | 2 | -1 | 13* | 0 | 7.7* | 5 | 15* | 8.9*
CCN(CC)CCOC(=O)c1ccc(NC(=O)CCCN2C(=O)/C(=C/c3cccs3)SC2=S)cc1 | nt | 1 | 0 | -1 | 6.2* | 0 | 8.5* | 5.4*
O=c1cc(CSc2nc(NCc3ccc(Cl)cc3)c3ccccc3n2)nc2ccc(Cl)cn12 | nt | 1 | -1 | -1 | 0 | 0 | nt | nt
O=C1CSC(=S)N1N=Cc1c[nH]c2ccc(Br)cc12 | nt | 2 | 4 | 0 | 0 | 1 | nt | nt
CC(C)N(Cc1ccccc1)C(=O)COC(=O)c1c(F)cccc1F | -1 | -1 | -2 | 0 | 0 | 0 | nt | nt
CCOc1ccc(NC(=O)c2ccc3c(c2)N(C)CCS3)cc1 | nt | 2 | 10 | -1 | 5.0* | 1 | 5.0* | 3
Cn1c(NCc2ccccc2Cl)nc2ccccc21 | 77* | 8.2* | 9 | -1 | 6.5* | 2 | 9.7* | 5.9*
OC[C@H]1O[C@@H](c2nc(-c3ccc(Br)cc3)no2)C[C@@H]1O | nt | nt | 12* | 0 | 4.8* | 5.8* | 6.0* | 4.9*
N/C(CS(=O)(=O)c1ccccc1)=N\OC(=O)c1ccc(F)cc1 | 4 | 2 | 6 | 0 | 5.9* | 1 | 3.8* | 3.2*
Cc1cnc(NC(=O)c2ccc3ncsc3c2)s1 | nt | 2 | 13* | 0 | 13* | 5 | 15* | 6.7*
COC(=O)[C@]12CCCCC=C1N(Cc1ccc(OC)cc1)C(=O)[C@@H]2CC(=O)N1CCSCC1 | nt | nt | 2 | 0 | -1 | -1 | nt | nt
COc1ccc(S(=O)(=O)Nc2cc3c4c(oc3c3ccccc23)CC(C)(C)CC4=O)cc1 | 38 | 0 | -1 | -1 | -1 | -1 | nt | nt
COCCNC(=O)c1n[nH]c2ccccc12 | 11 | 1 | 1 | 0 | 1 | 3 | nt | nt
CC(C)(C)c1ccc(OCC(=O)NNC(=S)NC(=O)c2ccccc2[N+](=O)[O-])c(Br)c1 | 2 | -1 | 5 | -1 | 0 | -1 | nt | nt
COc1cc2c(c(OC)c1OC)-c1ccc(N(C)CC(OC)OC)c(=O)cc1[C@@H](NC(C)=O)CC2 | -1 | -1 | -3 | 0 | 0 | 1 | nt | nt
c1ccc(Cn2cc(CCOCc3ccccn3)c3ccccc32)cc1 | nt | nt | 9 | 0.9* | 4.9* | 2 | 2 | 2
SMILES | AHR activator | DAX1 inh-1 | hgDAF12 agonist | ssDAF12 agonist | DAX1 inh-2 | hcDAF12 agonist | DAX1 inh confirm | SF1 mutant ctr
Cc1cccc(CN2CCCC(C(=O)Nc3ccc(-c4cscn4)cc3)C2)c1 (stereo unspecified) | nt | 0 | 2 | -1 | 4.6* | -3 | 3 | -1
COc1ccc(-n2c(C)cc(C3=NNC(=NC4CC4)SC3)c2C)cc1 | nt | 1 | 5 | -1 | 1 | 3 | nt | nt
C/C(=N\NC(=O)COc1ccccc1-c1ccccc1)c1cccnc1 | 4 | -1 | -8 | -2 | -4 | -1 | nt | nt
CC(=O)Nc1ccccc1-c1cccc2nccn12 | nt | nt | 1 | -1 | -1 | -2 | nt | nt
O=c1[nH]c(-c2cccnc2)nc2ccccc12 | 22 | 3 | -1 | -1 | 0 | 0 | nt | nt
Cc1ccc(C(=O)Nc2ccc3c(c2)CCC3)cc1 | -4 | -4 | 6 | 0 | 4.6* | 5 | 6.0* | 4.2*
C=CCn1c(C)cc(C(=O)COC(=O)/C=C/c2cccc(OC)c2)c1C | -4 | 2 | 2 | -2 | 0 | 1 | nt | nt
COc1cc(OC)c(OC)cc1CN1CCN(C(=O)CC(C)C)CC1 | -1 | -1 | 0 | 0 | 0 | 0 | nt | nt
CCN(C[C@H]1N[C@@](C)(C(=O)OC)[C@H]2C(=O)N(Cc3ccccc3)C(=O)[C@@H]12)C(=O)COC | 0 | 0 | 1 | 0 | 5.9* | 1 | 0 | 0
CSc1ccc(/C=C/C(=O)NC(=O)c2ccccc2O)cc1 | 12 | 1 | 13* | 0 | 4.9* | 4 | 8.8* | 5.8*
CCOc1ccc(NC(=O)CN2CCc3ccccc3C2)cc1 | 0 | 3 | 3 | -1 | -1 | 2 | nt | nt
Cc1ccc(NC(=O)Nc2ccc3c(c2)OCO3)c(OC(F)F)c1 | nt | 2 | 9 | 0 | 5.7* | 1 | 9.1* | 7.1*
Cc1cc(C)c(C(=O)COC(=O)c2c(C)noc2C)cc1C | 1 | 0 | -1 | -2 | 0 | -1 | nt | nt
Cc1ccc(-c2nc3ccc(Cl)cn3c2CC2CCCCC2)cc1 | nt | nt | 13* | 0 | 4.8* | 7.1* | 8.5* | 5.5*
CC1O[C@@H](O[C@H](C)CC[C@@H](C)O)C(O)C[C@H]1O (stereo partly specified) | 0 | 0 | -1 | -1 | 0 | -2 | nt | nt
CC(=O)c1cccc(-c2ccnc3c2CC(C(=O)NCc2ccccc2)O3)c1 (stereo unspecified) | nt | nt | -7 | 0 | 4.8* | 0 | 12* | -7
CCOc1ccc(NC(=O)c2ccccn2)cc1 | 6 | -6 | -6 | -2 | 1 | 0 | nt | nt

Screens (PubChem)
